Data published in article PMC4336329 (PLoS ONE, 2015).
Out of some 310,000 compounds screened, about 2,200 (0.71%) showed an effect of 50% or more. The effect is printed as a negative number. For the sample, strong results were picked, then their nearest neighbours and some compounds at random.

molecular target: human ether-à-go-go-related gene (hERG) potassium channel (human, UniProt Q12809); experiment: primary screen, population patch clamp on CHO cells stably expressing hERG; higher = less effect of the substance
Sequence (Q12809 whole entry, looked up): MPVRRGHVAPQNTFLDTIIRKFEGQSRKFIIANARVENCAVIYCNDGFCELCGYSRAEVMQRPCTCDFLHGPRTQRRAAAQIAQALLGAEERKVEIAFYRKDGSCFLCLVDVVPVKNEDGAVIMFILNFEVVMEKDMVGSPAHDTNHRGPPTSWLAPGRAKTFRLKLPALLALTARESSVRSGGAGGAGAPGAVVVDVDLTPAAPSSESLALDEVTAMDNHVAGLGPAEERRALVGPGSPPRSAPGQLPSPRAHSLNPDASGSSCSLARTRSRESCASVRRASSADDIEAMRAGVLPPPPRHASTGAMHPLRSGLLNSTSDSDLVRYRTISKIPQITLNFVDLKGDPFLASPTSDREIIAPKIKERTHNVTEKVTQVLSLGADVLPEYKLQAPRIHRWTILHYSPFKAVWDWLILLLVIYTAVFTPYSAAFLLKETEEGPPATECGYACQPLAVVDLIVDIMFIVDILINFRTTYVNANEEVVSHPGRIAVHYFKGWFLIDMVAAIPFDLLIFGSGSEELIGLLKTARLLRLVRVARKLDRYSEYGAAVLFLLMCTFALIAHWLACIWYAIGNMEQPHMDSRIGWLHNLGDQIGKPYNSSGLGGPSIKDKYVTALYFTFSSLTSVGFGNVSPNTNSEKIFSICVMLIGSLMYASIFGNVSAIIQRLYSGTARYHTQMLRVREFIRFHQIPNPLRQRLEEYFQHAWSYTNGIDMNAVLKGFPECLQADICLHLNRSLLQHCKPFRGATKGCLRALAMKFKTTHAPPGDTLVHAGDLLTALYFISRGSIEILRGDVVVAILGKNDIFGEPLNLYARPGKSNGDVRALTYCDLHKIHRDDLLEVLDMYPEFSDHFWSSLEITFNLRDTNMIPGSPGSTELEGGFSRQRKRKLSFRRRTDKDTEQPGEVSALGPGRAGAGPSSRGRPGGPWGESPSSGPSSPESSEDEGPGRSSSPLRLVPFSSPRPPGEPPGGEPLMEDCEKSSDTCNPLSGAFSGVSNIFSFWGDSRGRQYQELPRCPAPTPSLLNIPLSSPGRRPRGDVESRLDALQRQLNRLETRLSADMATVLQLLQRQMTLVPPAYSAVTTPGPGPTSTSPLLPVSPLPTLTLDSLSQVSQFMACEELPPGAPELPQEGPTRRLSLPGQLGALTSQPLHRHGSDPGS

| Structure (SMILES) | hERG current change (%, negative = inhibition) at 1uM |
| --- | --- |
| CCCC1CC(C)(c2csc(Nc3ccc(OCC)cc3)n2)OC1=O (stereo not drawn) | -0.99% |
| Cc1cc(C(=O)N/N=C/c2cccc(Cl)c2Cl)no1 | 3.36% |
| COc1cccc(C(=O)C2CCCN(Cc3ccc(OC)c(Cn4cncn4)c3)C2)c1 (stereo not drawn) | -20.2% |
| CCN(CC)CCCNC(=O)c1c(O)c2ccccc2n(Cc2ccccc2)c1=O.Cl | -12.3% |
| COc1ccc(C(=O)C2CCCN(Cc3ccc(C)s3)C2)cc1OC (stereo not drawn) | -32.5% |
| Cc1cc(C)cc(NC(=S)NC2CC3CCCC(C2)N3C2CC2)c1 (stereo not drawn) | -32% |
| COc1ccc(CNC(=O)C2(CC3CC(c4ccccc4)=NO3)CCN(C(=O)c3cccc(O)c3)CC2)cc1 (stereo not drawn) | 8.84% |
| CCOc1ccc(OCCNC2CCCC2)cc1 | 2.09% |
| O=C(CCNC(=O)c1ccccc1Cl)NCC1CCCO1 (stereo not drawn) | -9.04% |
| CC(C)Cc1ccc(CN2CCCC(NC(=O)c3ccoc3)C2)cc1 (stereo not drawn) | -7.26% |
| c1ccc(Cn2c(CNc3nc4ccccc4n3CCN3CCOCC3)nc3ccccc32)cc1 | -54.4% |
| CC(C)C[C@H](NC(=O)c1[nH]cnc1C(=O)N[C@@H](Cc1ccccc1)C(=O)OCc1ccccc1)C(=O)OCc1ccccc1 | 10.2% |
| Clc1ccc2c(c1)C(c1ccccc1Cl)=NCc1nnc(Br)n1-2.c1ccccc1 | 2.57% |
| Cc1cc2nc(C3CCN(CC4COc5ccccc5O4)CC3)[nH]c2cc1C (stereo not drawn) | -65.6% |
| COc1ccc(CCNC(=O)c2ccc3c(c2)OCO3)cc1 | 11.4% |
| COC(=O)c1cc(S(=O)(=O)Nc2ccc(C)c(F)c2)c[nH]1 | -3.6% |
| O=C(CN(C(=O)CCC(=O)Nc1nccs1)c1ccc2c(c1)OCO2)NCc1ccc(F)cc1 | 9.89% |
| CC(=O)N1C(=O)C2(C(C#N)=C(N)Oc3c2c(C)nn3-c2ccccc2)c2ccccc21 (stereo not drawn) | 11% |
| COc1cccc(C2c3[nH]c4ccccc4c3C[C@H]3C(=O)N(C)CC(=O)N23)c1 (stereo partly drawn) | -1.14% |
| O=Cc1cn(CC(=O)Nc2ccccc2)c2ccccc12 | 6.4% |
| CCOC(=O)CSc1nc2c(c(=O)[nH]c(=O)n2C)n1C/C=C(/C)Cl | -7.88% |

| Structure (SMILES) | hERG current change (%, negative = inhibition) at 1uM |
| --- | --- |
| Cc1c(N=C/C=C2\N(C)c3ccccc3C2(C)C)c(=O)n(-c2ccccc2)n1C | -15.5% |
| CCOC(=O)C[n+]1c(C)csc1C.[Br-] | 9.26% |
| CC1CCC(C(C)C)C(OC(=O)Cn2c(COc3ccccc3)[n+](C)c3ccccc32)C1.[Cl-] (stereo not drawn) | -54% |
| Cc1ccccc1Cn1c(=O)n(CCC(=O)NCc2ccc3c(c2)OCO3)c(=O)c2ccccc21 | 16.7% |
| CCCn1cc(CN2CCCC(C(=O)c3cccc(OC)c3)C2)c(C)n1 (stereo not drawn) | -14.5% |
| COc1ccccc1N1CCN(CCCCNC(=O)c2ccc3ccccc3c2)CC1.Cl | -75.8% |
| O=C(c1cc(-c2ccc(Cl)cc2)n(-c2cc(Cl)ccc2Cl)n1)N1CCOCC1 | -3.98% |
| O=C(CCCC(=O)N1CCN(c2cccc(Cl)c2)CC1)c1ccccc1 | 1.83% |
| Cc1ccc2[nH]c(=O)c(-c3nc4ccccn4c3NCc3ccco3)cc2c1 | -4.3% |
| COc1cc(CN(C)CC2CCCN(CCc3cccc(C(F)(F)F)c3)C2)ccc1O (stereo not drawn) | 2.96% |
| OC(CN1CCN(c2ccc(F)cc2)CC1)c1ccc(Cl)cc1 (stereo not drawn) | 2.87% |
| CN(CCNC(=O)c1ccc(CS(=O)(=O)c2c(Cl)cccc2Cl)o1)CCc1ccccc1 | -50.4% |
| CCN(CC)CCNc1nc2c(c(=O)[nH]c(=O)n2C)n1CC(O)COc1ccc(Cl)cc1Cl (stereo not drawn) | -66.1% |
| Cc1cccc(NS(=O)(=O)c2cccs2)c1 | 10.7% |
| Cc1c(NC(=O)c2ccc(S(=O)(=O)N3CCOCC3)cc2)cccc1[N+](=O)[O-] | 7.56% |
| CCOc1ccccc1N1CCN(CC(O)COCc2cccs2)CC1 (stereo not drawn) | -1.54% |
| COc1ccccc1CCc1nnc(CCC(=O)N(C)Cc2cccc3cnccc23)o1 | -53.3% |
| CCC1CCCCN1CC(=O)c1ccc(OC(F)F)cc1 (stereo not drawn) | -80.2% |
| CCOc1ccc(C(C)=O)cc1COC(=O)C1=COCCO1 | -0.905% |
| COC(=O)c1[nH]c2ccc(Br)cc2c1NC(=O)CN1CCCCC1CCO (stereo not drawn) | 5.4% |
| COC(=O)c1ccc(-c2nc(O)c(C)s2)cc1 | 9.1% |
